Structures are written as SMILES. This is part of a sample that, as a whole, favours compounds with a hit. Of some 83,000 tested, about 20% had one in any assay.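 In brief: 96-well plates, 48 h treatment, single concentration, percent growth endpoint.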 Unmarked numbers belong to inactive results. Calls of active or inactive are those of the source. How the source made its calls: active means growth percent below 10; inactive means the rest.

From PubChem BioAssay (NCI) come the findings set out here.

Test systems include NCI-H23 lung; NCI-H226 lung; NCI-H322M lung; HOP-62 NSCLC; NCI-H460 lung; NCI-H522 lung; A549/ATCC NSCLC; 786-0 renal; COLO 205 colon; DU-145 prostate.
Holding throughout (experiment): NCI-60 one-dose screen, 48 h (100 = growth as untreated, 0 = no growth, -100 = all killed)
What all share (details): 10 µM

With `C(CCCC1=NCCO1)CCCC1=NCCO1`, the growth with NCI-H23 lung was 97.2%; in the assay with NCI-H226 lung, 95.8%; in the assay on NCI-H322M lung, 118%; with HOP-62 NSCLC it was 107%; in the assay on NCI-H460 lung it was 104%; with NCI-H522 lung, 103%. Further, the growth with A549/ATCC NSCLC is 101%; in the assay on 786-0 renal it was 99.1%; in the assay on COLO 205 colon, 99.5%; in the assay with DU-145 prostate, 108%.
Turning to `COc1ccc(-c2nsc3c2NC(=O)CC3c2ccc(F)cc2)cc1` (stereo not given), the growth was 59.5% with NCI-H23 lung; 75.2% in the assay with NCI-H226 lung; 39.6% in the assay with NCI-H322M lung; 44.3% in the assay on HOP-62 NSCLC; 17.2% in the assay with NCI-H460 lung; 3.06% (active) with NCI-H522 lung. In addition, the growth was 27.2% with A549/ATCC NSCLC, 57.5% in the assay on 786-0 renal, 9.44% (active) in the assay on COLO 205 colon and 58.7% with DU-145 prostate.
For the compound `COc1cc(CNc2ccccc2C(=O)N2CCN(C(=O)c3cc(-c4cc(OC)c(OC)c(OC)c4)n4nc(-c5ccccc5)cc4n3)CC2)cc(OC)c1OC`, the growth was 61.7% in the assay with NCI-H23 lung; 76.5% in the assay with NCI-H226 lung; 43.7% with NCI-H322M lung; 53.9% in the assay with HOP-62 NSCLC; 11.7% with NCI-H460 lung; 7.02% (active) in the assay on NCI-H522 lung. Besides, the growth in the assay on A549/ATCC NSCLC is 37.8%; in the assay with 786-0 renal, 50.8%; with COLO 205 colon, 46.8%; with DU-145 prostate it was 67.7%.
For the compound `O=C1OCC2=C1C(c1cccc(Cl)c1)c1cc3c(cc1N2CCO)OCCO3` (stereo not given), the growth with NCI-H23 lung is 19.6%; in the assay with NCI-H226 lung, -5.85% (active); in the assay with NCI-H322M lung it was 35.3%; in the assay on HOP-62 NSCLC, 26.7%; with NCI-H460 lung, 0.852% (active); in the assay with NCI-H522 lung, -22.4% (active). Also, the growth was 13.8% in the assay with A549/ATCC NSCLC, 23.7% in the assay with 786-0 renal, -26.9% (active) in the assay on COLO 205 colon and -35.6% (active) in the assay with DU-145 prostate.
`O=C(C[P+](c1ccccc1)(c1ccccc1)c1ccccc1)C[P+](c1ccccc1)(c1ccccc1)c1ccccc1`: the growth in the assay with NCI-H23 lung is -14.5% (active); in the assay with NCI-H226 lung, -71.8% (active); in the assay on NCI-H322M lung, -59.3% (active); in the assay with HOP-62 NSCLC it was -59.8% (active); in the assay with NCI-H460 lung it was -68.3% (active); in the assay on NCI-H522 lung it was -83.8% (active). The growth is -27.9% (active) in the assay with A549/ATCC NSCLC, -97.9% (active) in the assay on 786-0 renal, -27.9% (active) with COLO 205 colon and -94% (active) in the assay on DU-145 prostate.
On to `CCCCCCCCCCCCC1C/C=C\CCCC(=O)O1` (stereo not given), for which the growth with NCI-H23 lung was 91.1%; in the assay on NCI-H226 lung it was 167%; in the assay with NCI-H322M lung it was 108%; in the assay on HOP-62 NSCLC, 106%; with NCI-H460 lung, 109%; in the assay on NCI-H522 lung it was 98.1%. The growth in the assay with A549/ATCC NSCLC was 80.7%; in the assay on 786-0 renal it was 98.4%; with COLO 205 colon it was 113%; in the assay on DU-145 prostate, 130%.
Regarding `O=C(Nc1cccc(-n2cc(-c3ccncc3)c(-c3cc(O)cc(Cl)c3)n2)c1)c1ccc(N2CCOCC2)c(C(F)(F)F)c1`, the growth is 15.4% in the assay with NCI-H23 lung; 94.7% in the assay on NCI-H226 lung; 43.5% with NCI-H322M lung; -2.19% (active) in the assay with HOP-62 NSCLC; -26% (active) in the assay on NCI-H460 lung; 18.8% with NCI-H522 lung. The growth in the assay with A549/ATCC NSCLC is 9.62% (active); with 786-0 renal, 36.6%; in the assay on COLO 205 colon it was 80.5%; in the assay with DU-145 prostate it was 38%.
For the compound `O=C(/C=C/c1cc2ccccc2[nH]c1=O)c1ccc2c(c1)OCO2`, the growth with NCI-H23 lung was 98.5%; with NCI-H226 lung, 114%; in the assay on NCI-H322M lung it was 92%; in the assay on HOP-62 NSCLC it was 98%; in the assay on NCI-H460 lung, 94.4%; in the assay with NCI-H522 lung, 3.16% (active). In addition, the growth in the assay with A549/ATCC NSCLC was 93.4%; in the assay with 786-0 renal it was 102%; with COLO 205 colon, 95.7%; with DU-145 prostate, 102%.
Regarding `c1ccc(CSc2nnc3c4c5c(sc4nc(-c4cccnc4)n23)CCCCCC5)cc1`, the growth in the assay with NCI-H23 lung is 54.7%; in the assay on NCI-H226 lung it was 67.1%; in the assay on NCI-H322M lung, 99.7%; in the assay on HOP-62 NSCLC, 91.3%; in the assay on NCI-H460 lung, 19.3%; in the assay with NCI-H522 lung, 6.26% (active). Moreover, the growth was 36.8% with A549/ATCC NSCLC, 73.6% in the assay with 786-0 renal, 20.5% in the assay with COLO 205 colon and 56.4% with DU-145 prostate.
With `Cc1nc2ccccc2c(N)c1-c1cc(C)c2c(C)nc3ccccc3c2n1`, the growth in the assay on NCI-H23 lung was 44.8%; in the assay with NCI-H226 lung it was 98.8%; in the assay with NCI-H322M lung, 10.7%; in the assay with HOP-62 NSCLC it was 58.4%; in the assay with NCI-H460 lung, -75.8% (active); in the assay with NCI-H522 lung, 68.6%. For the same compound, the growth in the assay with A549/ATCC NSCLC is -75.4% (active); with 786-0 renal it was -89.2% (active); with COLO 205 colon, -91% (active); with DU-145 prostate it was -82.4% (active).
For `O=C(CC(c1ccccc1)N1CCOCC1)c1ccccc1` (stereo not given), the growth with NCI-H23 lung was 83.3%; in the assay on NCI-H226 lung, 90.8%; in the assay on NCI-H322M lung, 96.9%; with HOP-62 NSCLC it was 88.2%; with NCI-H460 lung it was 106%; with NCI-H522 lung, 88.5%. The growth in the assay with A549/ATCC NSCLC was 97.4%; with 786-0 renal, 80.9%; in the assay with COLO 205 colon, 116%; in the assay on DU-145 prostate, 80.3%.
For the compound `CCCCCCN(CCCCCC)CC(O)c1ccc2c3c(cccc13)CC2` (stereo not given), the growth is 30.5% with NCI-H23 lung; 69.9% with NCI-H226 lung; 65.9% in the assay on NCI-H322M lung; 85.2% in the assay on HOP-62 NSCLC; 42.6% in the assay with NCI-H460 lung; 30.1% with NCI-H522 lung. For the same compound, the growth with A549/ATCC NSCLC is 64.1%; in the assay with 786-0 renal it was 43.1%; in the assay on COLO 205 colon, 64.1%; in the assay with DU-145 prostate, 76.4%.
In the case of `N#CCCN(NC(=O)OCc1ccccc1)C(=O)OCc1ccccc1`, the growth in the assay with NCI-H23 lung is 107%; in the assay with NCI-H226 lung, 115%; in the assay with NCI-H322M lung it was 109%; with HOP-62 NSCLC, 120%; in the assay on NCI-H460 lung, 103%; in the assay on NCI-H522 lung, 120%. Further, the growth in the assay with A549/ATCC NSCLC was 106%; in the assay on 786-0 renal, 97.9%; in the assay with COLO 205 colon, 119%; in the assay with DU-145 prostate, 109%.
As to `O=C1NC(=O)N(Cc2ccccc2)CC1Br` (stereo not given), the growth was 52.6% in the assay with NCI-H23 lung; 83.2% in the assay on NCI-H226 lung; 104% in the assay on NCI-H322M lung; 79.2% in the assay with HOP-62 NSCLC; 96.7% in the assay on NCI-H460 lung; -9.22% (active) in the assay on NCI-H522 lung. For the same compound, the growth with A549/ATCC NSCLC is 102%; in the assay with 786-0 renal, 63%; in the assay on COLO 205 colon it was 64.9%; in the assay on DU-145 prostate, 104%.
